TMEM16A act: TMEM16A chloride channel activators or potentiators, primary screen, cell-based, HTS | HEK293 TMEM16A/YFP-H148Q/I152L, iodide quench fluorescence; stronger effect = lower value | B-score at 10 µM | actives 0.3% (n = 340,000) | AID 623877, 2012;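 active = fluorescence-ratio B-score plate-corrected deviation score at least 3 library SD below zero, with starting fluorescence score within 5 deviations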;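 also: channel opened by trigger with iodide after compound preincubation; score built on the fluorescence ratio of max minus min over baseline; more negative score means more quench and so TMEM16A activation or potentiation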
TMEM16A inh: TMEM16A chloride channel inhibitors, primary screen, cell-based, HTS | Anoctamin-1 (Mus musculus), Q8BHY3 | HEK293 TMEM16A/YFP iodide influx fluorescence, ionomycin | normalized B-score (activity score, 25-100; higher = stronger inhibition) at 10 µM | actives 1.2% (n = 310,000) | AID 588511, 2011;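 active = ratio plate-corrected score three or more library SD toward inhibition, starting fluorescence score within five deviations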;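 also: score derived from kinetic fluorescence span divided by baseline fluorescence per well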
hiPSC survival: enhancers of single-cell hiPSC survival, primary screen, ATPlite luminescence | 100% = ROCK inhibitor wells, 0% = DMSO | survival enhancement, % at 20 µM | AID 602274, 2012 | actives 0.044% (n = 360,000); in the data active = survival enhancement above about 18%;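 also: cells exposed to compounds for 16 hours before the ATP read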
DAGLB inh: DAGLB lipase inhibitors, primary screen, biochemical, fluorescence, HTS; Diacylglycerol lipase-beta (Homo sapiens), Q8NCG7; HEK293T DAGLB membrane lysate, EnzChek fluorogenic substrate; inhibition, % at 5.17 µM; actives 0.059% (n = 340,000); AID 504411, 2011; in the data active = inhibition above about 34%
ABCB6 inh 2: ABCB6 transporter inhibitors, primary screen, K562-ABCB6 cells, flow cytometry, MLPCN library; ATP-binding cassette sub-family B member 6 (Homo sapiens), Q9NP58; K562-ABCB6 porphyrin accumulation, 1 h; stronger effect = lower value; fluorescence ratio to DMSO, % at 10 µM; actives 0.19% (n = 360,000);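 active = fluorescence ratio to DMSO below 75%, the collection mean minus 3 SD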;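 also: signal is porphyrin accumulated inside mitochondria; lower ratio means ABCB6 inhibition with less porphyrin fluorescence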
Target sequence (Q9NP58 whole entry, looked up): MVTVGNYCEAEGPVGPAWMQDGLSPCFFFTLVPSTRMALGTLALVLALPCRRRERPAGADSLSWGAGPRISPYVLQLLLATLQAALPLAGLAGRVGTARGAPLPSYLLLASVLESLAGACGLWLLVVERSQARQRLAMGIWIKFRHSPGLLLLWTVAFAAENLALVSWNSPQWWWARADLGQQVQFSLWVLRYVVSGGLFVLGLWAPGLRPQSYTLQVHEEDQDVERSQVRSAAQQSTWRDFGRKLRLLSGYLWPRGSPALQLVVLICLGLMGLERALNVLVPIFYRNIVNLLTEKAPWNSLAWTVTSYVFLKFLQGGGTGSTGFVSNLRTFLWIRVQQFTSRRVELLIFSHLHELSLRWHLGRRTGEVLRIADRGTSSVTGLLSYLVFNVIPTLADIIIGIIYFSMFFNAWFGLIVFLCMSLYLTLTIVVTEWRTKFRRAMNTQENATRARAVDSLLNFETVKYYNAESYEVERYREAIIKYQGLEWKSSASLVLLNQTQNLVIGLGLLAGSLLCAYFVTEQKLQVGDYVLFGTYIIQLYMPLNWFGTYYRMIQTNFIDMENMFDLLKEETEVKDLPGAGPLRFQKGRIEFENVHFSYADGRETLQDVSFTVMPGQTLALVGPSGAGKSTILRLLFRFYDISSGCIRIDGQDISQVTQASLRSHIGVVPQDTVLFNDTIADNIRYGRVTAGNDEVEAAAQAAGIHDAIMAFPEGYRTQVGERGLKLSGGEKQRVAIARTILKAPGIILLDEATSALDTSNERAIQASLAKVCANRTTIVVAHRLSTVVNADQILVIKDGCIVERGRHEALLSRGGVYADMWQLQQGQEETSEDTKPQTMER
TMEM16A reconf: TMEM16A chloride channel inhibitors, confirmation, cell-based, re-confirmation; shares compounds with TMEM16A inh; HEK293 TMEM16A/YFP-H148Q, iodide quench fluorescence; ionomycin added to raise cell calcium; inhibition, % at 10 µM; AID 652189, 2013; actives 39% (n = 2,300);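 active = mean duplicate percent inhibition, scaled so buffer wells are 0 and the reference blocker 100, over three buffer SD above buffer mean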
TMEM16A Ca cntr: calcium mobilization in TMEM16A/YFP HEK293 cells, confirmation, counter-screen for TMEM16A inhibitor project; shares compounds with TMEM16A inh; Fluo4 calcium mobilization; calcium response (% of ionomycin), % at 10 µM; actives 2% (n = 2,300); AID 652231, 2013;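 active = duplicate-averaged calcium signal over 20% of the ionomycin maximum, relative to buffer baseline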;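 also: each well's signal is peak minus trough fluorescence divided by its pre-addition baseline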
YFP-HEK293 quench: iodide YFP quench changes in parental YFP-HEK293, counter-screen for TMEM16A inhibitor project, cell-based; 2,300 tested, under 10 active; YFP ratio F(max-min)/F0 at 10 µM; ionomycin; AID 652233, 2013; shares compounds with TMEM16A inh;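 active = yellow fluorescent protein signal ratio exceeding the buffer control mean by over 5 SD of those controls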;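 also: ratio is mean of duplicate wells from kinetic YFP trace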
ClC-1 rat inh: ClC-1 chloride channel inhibition, selectivity assay for TMEM16A inhibitor project, cell-based, voltage-dependent ClC-1; shares compounds with TMEM16A inh; CHO ClC-1-YFP, iodide influx fluorescence quench; iodide control reads 0, buffer control 100; ratio percent, % at 10 µM; 2,300 tested, under 10 active;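 active = duplicate-mean ratio percent above the mean of iodide-only control wells, which defines zero, plus 5 of their SD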;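 also: higher percent means stronger block of ClC-1 iodide influx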
A number is an active result; i = inactive; nt = not tested or not shown. The list is not random: actives were taken first. Their share in the collection is about 1.5%.

SMILES	TMEM16A act	TMEM16A inh	hiPSC survival	DAGLB inh	ABCB6 inh 2	TMEM16A reconf	TMEM16A Ca cntr	YFP-HEK293 quench	ClC-1 rat inh
CC(NC(=O)CSc1nc(C2CC2)n(-c2ccccc2)n1)c1ccco1 (stereo unspecified)	i	nt	i	i	i	nt	nt	nt	nt
CN(CC(=O)Nc1cccc(S(=O)(=O)N2CCCC2)c1)CC(=O)Nc1ccc(Cl)c(C(F)(F)F)c1	i	25	i	i	i	i	i	i	i
O=C1CC2(CCN(C(=O)c3ccccc3[N+](=O)[O-])CC2)Oc2ccccc21	i	i	i	i	i	nt	nt	nt	nt
O=C(c1ccc(Cl)cc1)c1ccc(Oc2cc(NN3CCCCC3)c([N+](=O)[O-])cc2[N+](=O)[O-])cc1	i	i	i	i	i	nt	nt	nt	nt
O=C(OCc1nnc(-c2ccc(Cl)cc2)o1)c1ccncc1	i	i	i	i	i	nt	nt	nt	nt
COc1cccc(-c2cc(C(F)(F)F)n3nc(C(=O)N4CCCCC4c4cccnc4)cc3n2)c1 (stereo unspecified)	i	25	i	i	i	i	i	i	i
COc1ccc(OCC(=O)Nc2ccc(N3CCN(Cc4ccccc4F)CC3)cc2)cc1	i	i	i	i	i	nt	nt	nt	nt
COc1ccc(OCCSc2nnc(C)n2-c2ccccc2)cc1	i	100	i	i	i	i	i	i	i
CCCCCCCCN1C(=O)[C@H](CC(=O)N2CCN(C(=O)OCC)CC2)C[C@@]2(C(=O)OCC)CCCC=C12	nt	nt	i	nt	i	nt	nt	nt	nt
CCC(C)NC(=O)CSc1nnc(-c2ccc(OC)c(OC)c2)c(-c2ccc(OC)c(OC)c2)n1 (stereo unspecified)	i	i	i	i	i	nt	nt	nt	nt
COc1ccccc1N1CCN(c2ncnc3n[nH]c(Br)c23)CC1	nt	nt	i	nt	i	nt	nt	nt	nt
Cc1ccc(C(=O)N[C@H](C(=O)Nc2sccc2C(N)=O)C(C)C)cc1	i	i	i	i	i	nt	nt	nt	nt
CN1/C(=C\C(=O)COC(=O)c2ccc(O)c(O)c2)C(C)(C)c2ccccc21	nt	100	nt	nt	nt	70.0%	i	i	i
COc1ccc(CCNC(=O)COC(=O)c2ccccc2NCCO)cc1OC	i	i	i	i	i	nt	nt	nt	nt
O=[N+]([O-])c1ccc(O)c(-c2nc(-c3ccccc3)c(-c3cccs3)[nH]2)c1	i	25	i	i	i	67%	i	i	i
CC1=CC(C)(C)N2C(=O)C3(C(C#N)=C(N)Oc4cc(O)ccc43)c3c(C)c(C)cc1c32 (stereo unspecified)	i	100	i	i	i	45%	i	i	i
CCOc1ccc(Nc2nc(NCCN3CCOCC3)nc(OC)n2)cc1	i	100	i	i	i	i	i	i	i
Cc1ccc(CNC(=O)CSc2nc3ccccc3c(=O)n2CC2CCCO2)cc1 (stereo unspecified)	i	nt	i	i	i	nt	nt	nt	nt
Cc1ccc(NC(=O)CCN2C(=O)C3C4CCC(C4)C3C2=O)cc1Cl (stereo unspecified)	i	i	i	i	i	nt	nt	nt	nt
O=C1c2ccccc2C(=O)N1CC(O)Cn1nnc2ccccc21 (stereo unspecified)	i	i	i	i	i	nt	nt	nt	nt
C/C(=C\C(=O)c1ccc(Br)cc1)NCc1ccccc1	i	i	i	i	i	nt	nt	nt	nt
Cc1ccccc1CN1C(=O)c2ccccc2C1c1nnnn1-c1ccc2c(c1)OCCO2 (stereo unspecified)	nt	nt	i	nt	i	nt	nt	nt	nt
CC1(CN2CCCC2)CCC(NC(=O)C(c2ccccc2)c2ccccc2)C(C)(C)O1 (stereo unspecified)	nt	nt	i	i	i	nt	nt	nt	nt
COc1ccc(C2C=CC(=O)CC2)c(OC)c1 (stereo unspecified)	nt	nt	i	nt	i	nt	nt	nt	nt
CC1OC2(C)OC(=N)C1(C#N)C(C#N)(C#N)C2c1ccccc1 (stereo unspecified)	i	i	i	i	i	nt	nt	nt	nt
SMILES	TMEM16A act	TMEM16A inh	hiPSC survival	DAGLB inh	ABCB6 inh 2	TMEM16A reconf	TMEM16A Ca cntr	YFP-HEK293 quench	ClC-1 rat inh
COC(=O)c1ccc(CSc2nnnn2-c2ccccc2)o1	i	100	i	i	i	i	i	i	i
CC(=O)c1ccc(NC(=O)N2CCN(c3ccc(C)cc3)C(C)C2)cc1 (stereo unspecified)	i	25	i	i	i	i	i	i	i
Oc1ccc(Cl)cc1CNCc1ccc(Cl)cc1	i	i	i	i	i	nt	nt	nt	nt
Cc1cc(C)c(S(=O)(=O)c2ccccc2C)c(Cl)n1	i	i	i	i	i	nt	nt	nt	nt
Cc1ccc(O)c(Sc2cc(C)ccc2O)c1	i	25	i	i	i	38.0%	i	i	i
O=C(c1cc(-c2ccccc2)nc2ccccc12)N1N=C(C(F)F)CC1(O)C(F)F (stereo unspecified)	i	100	i	i	i	i	i	i	i
COc1ccccc1NC(=O)CN1CCN(CC(=O)Nc2ccc(S(N)(=O)=O)cc2)CC1	i	i	i	i	i	i	i	i	i
CCOC(=O)C1(Cc2cccc(OC)c2)CCN(Cc2ccccc2)CC1	i	i	i	i	i	nt	nt	nt	nt
CCN(CC)C(=O)CSc1nnc(COc2ccccc2)n1CC	i	25	i	i	i	i	i	i	i
CCCCOC(=O)C1=C(C)Nc2ncnn2C1c1ccc(OCC)c(OC)c1 (stereo unspecified)	i	25	i	i	i	i	i	i	i
CS(=O)(=O)N1CCc2cc(-c3csc(NC(=O)Cc4cccs4)n3)ccc21	i	25	i	i	i	31%	i	i	i
O=C(NCc1ccncc1)c1nc(-c2ccc(C(F)(F)F)cc2)no1	i	25	i	i	i	18%	i	i	i
COc1ccc(Cl)cc1NC(=O)COC(=O)C1CCCCC1	i	nt	i	i	i	nt	nt	nt	nt
CC(Oc1ccc(Cl)cc1Cl)c1nc(-c2ccc(NC(=O)c3cccnc3)cc2)no1 (stereo unspecified)	i	25	i	i	i	i	i	i	i
CC(C)(C)NC1=CC(=O)OC12CCCCC2	i	i	i	i	i	i	i	i	i
COc1cc(-c2noc(C)c2C#Cc2ccsc2)cc(OC)c1OC	i	100	i	i	i	28.0%	i	i	i
O=C(Nc1cccnc1)c1ccccc1-c1nc(-c2ccccc2F)no1	i	25	i	i	i	i	i	i	i
O=C(CN1C(=O)COc2ccccc21)c1ccc(Cl)cc1	i	i	i	i	i	i	i	i	i

Bioassay records deposited in PubChem BioAssay by several laboratories.
